Among the data in PubChem BioAssay (NCI) are growth values, retold here.

The panel holds about 83,000 compounds, 20% with a hit somewhere; the sample as a whole holds those more often.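 Values shown are percent growth following 48 h exposure of cells in 96-well plates to a single concentration of compound; below 10 was considered active.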 A number with no mark means an inactive call. Active and inactive are the calls of the source.

What all share (test): NCI-60 one-dose screen, 48 h (100 = growth as untreated, 0 = no growth, -100 = all killed)
Holding throughout (settings): 10 µM unless noted

Assay [1] concerns HCT-15 colon.
The subject of assay [2] is HT29 colon.
Assay [3] has as its system SNB-75 CNS.
Assay [4] deals with SNB-19 CNS.
Assay [5] relates to U251 CNS.
The subject of assay [6] is PC-3 prostate.
The subject of assay [7] is SK-MEL-5 melanoma.
Assay [8] relates to UACC-62 melanoma.
Assay [9] deals with LOX IMVI melanoma.
Assay [10] concerns SK-MEL-28 melanoma.

For the compound `Fc1ccc(-c2cnc3nonc3n2)c(F)c1`, the growth in assay [1] was 78.3%; in assay [2] it was 113%; in [3], 96.4%; in assay [4], 92.5%; in assay [5], 111%; in assay [6] it was 73.3%. Moreover, the growth is 96.2% in assay [7], 87.6% in assay [8], 93.1% in [9] and 101% in assay [10].
As for `CCN(CC)CCCC(C)Nc1ccnc2ccc(Oc3ccccc3)cc12` (stereo unspecified), the growth in [1] was 49.6%; in assay [2] it was 38.6%; in assay [3], 73.2%; in assay [4], 89.4%; in assay [5], 63.5%; in assay [6], 84.9%. In addition, the growth is -89% (active) in [7], 31.7% in assay [8], 36.4% in assay [9] and -6.8% (active) in assay [10].
With `COC(=O)[C@H](Cc1cn(C)cn1)NC(=O)[C@H](CC(C)C)NC(=O)Nc1cc(C(F)(F)F)cc(C(F)(F)F)c1`, the growth in assay [1] was -96.6% [100 µM] (active); in assay [2] it was -89.6% [100 µM] (active); in assay [3], -100% [100 µM] (active); in [4] it was -97.9% [100 µM] (active); in assay [6], -95.1% [100 µM] (active); in assay [7], -95.4% [100 µM] (active). Besides, the figures for the growth in assay [8], in assay [9] and in assay [10] were -99.3% [100 µM] (active), -86.6% [100 µM] (active) and -100% [100 µM] (active), respectively.
As for `CN(C)N1C(=O)c2c(Cl)c(Cl)c(Cl)c(Cl)c2C1=O`, the growth was 109% in assay [1]; 107% in [2]; 92.7% in [3]; 108% in assay [4]; 102% in assay [5]; 99.2% in [6]. Moreover, the growth in [7] was 101%; in assay [8] it was 104%; in assay [9], 96.8%; in [10], 112%.
For the compound `O=C(c1ccccc1)C1OC1C(=O)c1ccccc1` (stereo unspecified), the growth in assay [1] is 13.1%; in assay [2], 10% (active); in assay [3], 11.1%; in [4], 92.9%; in [5] it was 28.1%; in assay [6], 51%. For the same compound, the growth in [7] is 37.7%; in [8], 46.8%; in assay [9], 2.54% (active); in assay [10] it was 49.2%.
For `O=C1C(Cl)=C(Nc2cccc3ccccc23)C(=O)c2ccccc21`, the growth was 70% in [1]; 90.3% in [2]; 81.6% in [3]; 92.6% in [4]; 75.6% in assay [5]; 43% in assay [6]. Also, the growth in assay [7] is 60.9%; in assay [8], 55.1%; in assay [9] it was 32.7%; in assay [10], 91.4%.
Consider `CSc1ccc(/C=C2\C=C(CC(=O)NCc3ccc(C(=O)c4ccccc4)cc3)c3cc(F)ccc32)cc1`, for which the growth was 5.88% (active) in [1]; -15.1% (active) in assay [2]; -18.4% (active) in assay [3]; 18.2% in assay [4]; -2.89% (active) in assay [5]; 12.4% in [6]. Also, the growth was -51.4% (active) in assay [7], 3.75% (active) in [8], 5.66% (active) in [9] and 18.2% in [10].
As to `NC(=O)N/N=C\c1ccc([N+](=O)[O-])o1`, the growth in assay [1] is 92.5%; in assay [2], 111%; in assay [3], 84.3%; in assay [4], 113%; in assay [5], 93%; in [6], 85.2%. The growth in [7] was 107%; in [8], 103%; in assay [9], 91.5%; in assay [10], 106%.
With `O=C(O)C(CCc1ccccc1)NCc1ccccc1` (stereo unspecified), the growth in [1] was 99.2%; in assay [2] it was 96.2%; in assay [3] it was 90.3%; in assay [4], 97.5%; in assay [5], 107%; in [6] it was 91.3%. The growth in assay [7] is 109%; in assay [8], 94.5%; in assay [9] it was 92%; in [10], 107%.
For the compound `COc1ccc(C(=O)C(CN(C)C)c2ccc(OC)cc2)cc1` (stereo unspecified), the growth in assay [1] is 30.4%; in assay [2], 13.2%; in assay [3], 64.7%; in assay [4], 90.7%; in assay [5], 69.2%; in [6] it was 39.1%. Besides, the growth was 95.5% in [7], 32.1% in assay [8], 31.3% in [9] and 79% in [10].
Turning to `CC(C)CC(=O)C(CCc1ccccn1)C(C)C` (stereo unspecified), the growth in [1] is 101%; in assay [2], 98.3%; in assay [3], 111%; in assay [5], 107%; in assay [6] it was 99.7%; in assay [7] it was 103%. Also, the growth in assay [8] is 103%; in assay [9], 96.5%; in [10], 109%.
On to `O=C(Nc1ccc(Cl)cc1)c1cc(-c2ccc(Cl)cc2)c2sc(=O)[nH]c2n1`, for which the growth in assay [1] was 7.94% (active); in assay [2], -24% (active); in assay [3] it was 10.5%; in [4], 8% (active); in [5], 0.838% (active); in [6], -13.5% (active). In addition, the growth was -19.6% (active) in assay [7], -14.7% (active) in assay [8], 13.4% in assay [9] and 25.2% in assay [10].
As to `COc1ccc(C2NC(=O)c3cc4c(cc3N2)OCO4)cc1` (stereo unspecified), the growth was 12.5% in [1]; 5.16% (active) in [2]; 5.9% (active) in assay [3]; 34% in [4]; 17.2% in [5]; 27.9% in [6]. Also, the growth in [7] was 11.9%; in [8], 25.3%; in [9], 39.9%; in assay [10], 39.8%.
With `CCCCCCCCOC(=O)C(C)OC(=O)OCCOCCOC(=O)OC(C)C(=O)OCCCCCCCC` (stereo unspecified), the growth is 111% in assay [1]; 115% in assay [2]; 102% in assay [3]; 104% in [4]; 106% in assay [5]; 87.7% in assay [6]. Moreover, the growth is 107% in [7], 94.2% in assay [8], 101% in assay [9] and 106% in assay [10].
With `O=C(N/N=C/c1ccccc1O)c1ccncc1`, the growth in [1] was 28.5%; in assay [2] it was 42.7%; in [3], 86.2%; in [4], 66.6%; in assay [5] it was 39.2%; in assay [6], 69.5%. For the same compound, the growth in assay [7] was 75.5%; in assay [8] it was 33.5%; in assay [9], 50.8%; in [10] it was 61.1%.
For `O=C(c1ccccc1)C(CCc1ccccn1)CCc1ccccn1`, the growth in [1] was 96.6%; in assay [2], 96.7%; in assay [3], 106%; in [4], 94.1%; in assay [5], 101%; in [6], 86.8%. The growth is 100% in assay [7], 86.1% in [8], 95.8% in [9] and 106% in [10].
For the compound `Cc1ccccc1Nc1n[nH]c(Cc2ccccc2)n1`, the growth is 108% in assay [1]; 79.1% in [2]; 93.9% in [3]; 97.6% in [4]; 94.3% in [5]; 86.5% in assay [6]. Besides, the growth was 93.9% in [7], 98.4% in [8], 95.5% in [9] and 113% in assay [10].
Take `C=C(C)[C@@H]1CC[C@]2(C(=O)NS(=O)(=O)c3ccccc3)CC[C@]3(C)[C@H](CC[C@@H]4[C@@]5(C)CC[C@H](OC(=O)NS(=O)(=O)c6ccccc6)C(C)(C)[C@@H]5CC[C@]43C)[C@@H]12`: the growth in assay [1] was 5.41% (active); in [2] it was 20.8%; in [3], 45.3%; in assay [4] it was 14.4%; in [5], 13%; in [6], 7.83% (active). For the same compound, the growth in [7] was -24.6% (active); in assay [8], -83.1% (active); in assay [9], 4.7% (active); in [10], -16.3% (active).
Take `O=C(CCCN1CCC(O)(c2ccc(Br)cc2)CC1)c1ccc(F)cc1`: the growth was 49.8% in [1]; 22.1% in assay [2]; 67.7% in [3]; 78.4% in assay [4]; 64.4% in assay [5]; 69.7% in assay [6]. The growth in [7] is -1.83% (active); in [8], 43.6%; in assay [9], 53.7%; in assay [10] it was 74.6%.
For `CCN1C(=O)N(CC)C2C1N=C(SC)N2/N=C/C=C/c1ccccc1OC` (stereo unspecified), the growth was 7.58% (active) in [1]; 3.96% (active) in [2]; 44.6% in assay [3]; 15.4% in [4]; 16.1% in assay [5]; 18.4% in [6]. In addition, the growth in assay [7] is 0.74% (active); in assay [8], 30.5%; in assay [9], 14.6%; in [10] it was 51.5%.
On to `CCCCCCCC/C=C/CCCCCCCC1=NC(C)(C)CN1C(C)C`, for which the growth is -45.1% (active) in [1]; -51.3% (active) in assay [2]; 25.5% in assay [3]; -76.1% (active) in assay [5]; -74.4% (active) in [6]; -86.3% (active) in assay [7]. For the same compound, the growth is -60.5% (active) in assay [8], -81.2% (active) in assay [9] and -82.8% (active) in assay [10].
As to `C=CCOC(=O)C1=C(C)NC2=C(C(=O)CCC2)C1c1ccc(F)cc1` (stereo unspecified), the growth in [1] is 105%; in [2], 101%; in assay [3], 80.3%; in assay [4], 85.2%; in [5] it was 97.8%; in [6], 90.1%. The growth in [7] is 98.8%; in [8], 80.6%; in [9], 97.1%; in assay [10], 101%.
On to `C=C(C)[C@@H]1CC[C@]2(C(=O)NC(COC(=O)C(Cl)Cl)(COC(=O)C(Cl)Cl)COC(=O)C(Cl)Cl)CC[C@]3(C)[C@H](CC[C@@H]4[C@@]5(C)CC[C@H](OC(C)=O)C(C)(C)[C@@H]5CC[C@]43C)[C@@H]12`, for which the growth in assay [1] was 27.9%; in assay [2] it was 4.68% (active); in [3], 81.2%; in assay [4], 70.6%; in assay [5], 23.4%; in assay [6] it was 11.1%. Also, the growth was 62.1% in assay [7], 81% in assay [8], 32.4% in assay [9] and 86.9% in assay [10].
For `COc1cc(/C=C/c2cc(/C=C/c3ccc(O)c(OC)c3)n(C(=O)c3ccccc3Br)n2)ccc1O`, the growth in [1] is 16.2%; in assay [2], 0.381% (active); in assay [3], 27.3%; in [4], 36.2%; in assay [5], 35.1%; in assay [6] it was 12.9%. Further, the growth in [7] is -1.91% (active); in assay [8], 3.48% (active); in assay [9], 9.29% (active); in assay [10], 28.6%.
Consider `CC(=O)O[C@H]1CC[C@]2(C)[C@H]3CC=C4[C@@H]5CC(C)(C)CC[C@]5(C(=O)OCC(COC(=O)C(Cl)Cl)(COC(=O)C(Cl)Cl)NC(=O)C(Cl)Cl)CC[C@@]4(C)[C@]3(C)CC[C@H]2C1(C)C`, for which the growth was 46.7% in [1]; 8.55% (active) in assay [2]; 85.9% in [3]; 90.4% in [4]; 45.1% in assay [5]; 22.7% in assay [6]. Also, the growth in assay [7] is 71.9%; in assay [8] it was 84.4%; in [9], 65.9%; in assay [10], 87.3%.
Turning to `CCCCCc1c(C)[nH]c(/C=C2\N=C(c3ccc[nH]3)C=C2Oc2ccc(OC)cc2)c1C`, the growth is -93.8% [100 µM] (active) in assay [1]; -64% [100 µM] (active) in assay [2]; -91.6% [100 µM] (active) in assay [3]; -83.1% [100 µM] (active) in [4]; -25.7% [100 µM] (active) in assay [6]; -73.6% [100 µM] (active) in [7]. Besides, the growth in [8] was -93.5% [100 µM] (active); in [9] it was -71.9% [100 µM] (active); in [10], -86.9% [100 µM] (active).
As to `O=S1(=O)NCCN1CCNc1nccc(-c2c(-c3cccc(O)c3)nc3sccn23)n1`, the growth was 127% in [1]; 71.6% in assay [2]; 73.3% in [3]; 122% in assay [4]; 120% in [5]; 78.5% in assay [6]. The growth in assay [7] is 94.4%; in assay [8], 6.31% (active); in assay [9], 55%; in assay [10] it was 31.3%.
